For 27 compounds, Potency results are on record in PubChem BioAssay AID588856 (National Center for Advancing Translational Sciences (NCATS), 2011).

Molecules are shown by their SMILES. The campaign covered roughly 410,000 compounds. About 3,100 (0.76%) were called active. The call rests on the fitted dose curve; in most records, active means well fitted cell-killing curve with a large enough effect; inactive means no such curve, though single readings can be large or run the other way. Shown is part of a subset that was picked to be rich in actives. Entries that show only a call come without a potency.
Potency means the concentration at half of the fitted maximal effect.

A short description of the test: qHTS for Inhibitors of TGF-b: Cytotox Counterscreen. Particulars: HepG2 CAGA-GFP viability, ATP luminescence, 18 h; series mostly up to 46.1 µM. An excerpt:
TGF-b is a main component in the TGF-b signaling pathway which plays diverse roles in cellular and development pathways. TGF-b is mediated by transcription factors called "Smads". Although the Smad-dependent pathway is the primary canonical TGF-b signaling mode, TGF-b1 can also activate alternative signaling pathways, including those involving MAPK (ERK, JNK and p38). This interaction may mediate or enhance Smad-dependent responses, or can exert Smad-independent effects. The complexity of this signaling cascade allows the TGF-b superfamily to perform unique, overlapping or redundant functions. We believe that targeting the TGF-beta pathway at the Smad-transcription factor level may eliminate the consequences of disrupting the entire pathway and offer specificity without affecting other signaling pathways. Smad3 is the primary transducer of TGF-b's signals and Smad3 regulates many functions attributed to TGF-b signaling. We hypothesize that Smad3 inhibitors will selectively eliminate Smad3-specific TGF-beta signals without undesired off-target effects. We aim to identify Smad3-small molecule antagonists using a quantitative high throughput screening (qHTS) approach.
A high-throughput assay was developed to screen the NIH Molecular Libraries Small Molecule Repository (MLSMR). This is a cell based assay, where TGF-b is tagged with GFP. This is a counterscreen that evaluates the cytotoxicity of the compounds that were screened in the primary cell-based screen (AID 588855).
MH087449NIH Chemical Genomics Center [NCGC]
NIH Molecular Libraries Probe Centers Network [MLPCN]
Assay Submitter (PI): Sushil Rane, National Institute of […]
Suspensions of trypsinized HEPG2 CAGA-GFP cells were dispensed into white, tissue culture-treated, solid 1536-well plates at 5uL/well (1000 cells/well final concentration) in DMEM medium supplemented with 1% FBS. Plates were incubated at 37 degrees C for 2 hours, after which 23 nL of compounds or DMSO were delivered to each well using a pin tool. One uL of recombinant TGF-beta in DMEM (1% FBS) was then dispensed (500 pg/mL final concentration), and plates were incubated at 37 degrees C for 18 hours. Two uL of CellTiter Glo (Promega), a luminescence-based viability reagent, was dispensed, followed by a 10 minute room temperature incubation. The plates were then measured on a PerkinElmer ViewLux plate reader for luminescence (clear filter) using a 5 second exposure. The %Activity was determined from the corrected luminescence values. Wells containing media only (no cells) were used to normalize %Activity of identified toxic compounds; media-only wells corresponded to 100%Activity (complete cell-killing), while DMSO-dosed cell controls were used to normalize 0%Activity (no toxicity).
Concentration-response curves were fitted to the signals arising from the resulting luminescence. The concentration-effect curves were then classified based on curve quality (r2), response magnitude and degree of measured activity, and compounds were subsequently categorized based on their curve class.
A general note: In qHTS, concentration-response curves come from the screen itself.
In the case of `Cc1ccc(C)c(N2CCN(CCCNC(=O)Nc3ccc(Cl)cc3)CC2)c1`, the Potency was 10 µM (active). Regarding `COc1ccc(Cl)cc1NC(=O)CN(C)Cc1ccc(OC)c(OC)c1`, the Potency result is “inactive”. In the case of `O=C(CN1CCOc2ccccc21)N1CCC(Cc2ccccc2)CC1`, the Potency result was “inactive”. Turning to `CC(=O)OC1=C(C(C)=O)N(Cc2ccccc2)S(=O)(=O)c2ccccc21`, the Potency result was “inactive”. Regarding `Cc1ccc(Nc2ccccc2N)cc1`, the Potency entry is “inactive”. To `CN(C)C1=C2C=CC=CC2/C(=C2/C=Cc3ccccc32)C=C1` (configuration not stated) belongs “inactive”; to `CCOC(=O)c1c(C)[nH]c2c1-c1ccccc1C(=O)C2=O`, 1.26 µM (active). With `CCOC(=O)c1c(NC(=O)/C(C#N)=C/c2ccccc2)sc2c1CCC2`, the Potency entry is “inactive”.

On to `c1ccc(C[C@H]2CNCCN2CCC23CC4CC(CC(C4)C2)C3)cc1`, for which the Potency entry was “inactive”.

For `Cc1ccc(F)cc1NC(=O)CCSc1nc(-c2ccco2)cc(C(F)(F)F)n1`, the Potency entry is “inactive”. With `O=C(CSc1nnc(-c2ccncc2)n1-c1ccccc1)Nc1ccc(Cl)c(Cl)c1` the entry was “inactive”. To `CCC(=O)N1CCc2cc(S(=O)(=O)NC(C(=O)Nc3ccc(C(C)=O)cc3)C(C)C)ccc21` (configuration not stated) belongs “inactive”; to `COc1ccccc1Nc1c2c(nc3ccc(NC(=O)/C=C/c4cc(OC)c(OC)c(OC)c4)cc13)CCCC2`, 5.62 µM (active); to `O=C(Nc1cc(C(F)(F)F)ccc1Cl)c1ccc2c(c1)CCN2S(=O)(=O)c1ccccc1`, “inactive”. Regarding `Cc1ccc(C)c(Cn2c(=O)n(CCC(=O)NCc3ccc4c(c3)OCO4)c(=O)c3sccc32)c1`, the Potency result is “inactive”.

For `CCc1ccc(NC(=O)CN2C(=O)C(c3ccccc3)=NC23CCCCCC3)cc1`, the Potency entry is “inactive”. As for `CC1CCC2(CC1)N=C(c1ccccc1)C(=O)N2CC(=O)Nc1ccc(F)c(Cl)c1` (configuration not stated), the Potency entry was “inactive”. For the compound `O=C(Nc1ccc2oc(-c3ccc(O)c(Br)c3)nc2c1)c1cc2ccccc2o1`, the Potency entry was “inactive”. Take `C=C1C=C(C(F)F)n2ncc(C(=O)NCCc3ccccc3OC)c2N1`: the Potency entry is “inactive”. `CCCCCCn1nnc2sc(-c3ccccc3)cc2c1=O`: the Potency entry was “inactive”.

On to `Cc1ccc(-c2cnc(C(O)c3cc(Cl)cc(Cl)c3)[nH]2)cc1` (configuration not stated), for which the Potency result was “inactive”. As for `Cc1ccc2nc(N3CCN(c4cccc(Cl)c4)CC3)c3nnnn3c2c1`, the Potency result is “inactive”.

For the compound `OC(c1ccc(F)cc1)c1ncc(-c2cccc(C(F)(F)F)c2)[nH]1` (configuration not stated), the Potency entry was “inactive”. For the compound `COc1ccc(CS(=O)/C(Cl)=C(/Cl)C(=O)Nc2ccc(OC)nc2)cc1` (configuration not stated), the Potency was 14.1 µM (active). Turning to `Cc1cccc(NC(=O)Nc2ccc3c(c2)OCO3)n1`, the Potency is 22.4 µM (active). Turning to `COc1cc(OC)c(N(C)C(=O)c2cc3c(=O)oc4ccccc4c3s2)cc1Cl`, the Potency entry was “inactive”.

On to `Cc1ccc(C)c(N2CCN(Cc3nnc(-c4ccccc4)o3)CC2)c1`, for which the Potency entry is “inactive”.
